Most compounds without a hit are left out; they make up all but 2.8% or so of the library.
FEN1 inhibitor = qHTS Assay for the Inhibitors of Human Flap endonuclease 1 (FEN1). 0.35% of 390,000 active. Potency, µM (titrated, usually from 114 µM), usual class: inhibitors. P39748. Recombinant FEN1 flap cleavage, fluorescence, 15 min; further: nearly all actives have a fitted effect of over 65% in size
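Quantitative HTS format: each compound was titrated, incubated with 10 nM nuclease for 15 min at room temperature, then challenged with flap substrate at 50 nM final. Signal change over 15 min gave concentration–effect curves.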
Pol eta inh-1 = qHTS for Inhibitors of Polymerase Eta | DNA polymerase eta (Homo sapiens), Q9Y253 | recombinant Pol eta, fluorescent DNA replication assay | Potency, µM (series often up to 114 µM), most hits filed as inhibitors | 1.2% of 390,000 active
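Pol eta (10 nM) was preincubated with compounds for 15 min at room temperature, after which fluorescent replication substrate (50 nM final) was added to start the reaction. Fluorescence was read kinetically at 0 and 10 min.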
Pol iota inh = qHTS for Inhibitors of Polymerase Iota. DNA polymerase iota (Homo sapiens), Q9UNA4. Pol iota fluorescent replication assay, 10 min. Potency, µM (highest dose often 115 µM), actives largely listed as inhibitors. AID 588590, 2011. 1% of 390,000 active
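Pol iota at 10 nM preincubated 15 min with compounds at room temperature; reaction started with fluorescent substrate, 50 nM final. Fluorescence read kinetically at 0 and 10 min; buffer-only wells as negative control.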
Pol beta inh = qHTS Assay for Inhibitors of DNA Polymerase Beta; P06746; Pol beta primer extension/strand displacement, fluorescence kinetic; Potency, µM (series often up to 114 µM), usual class: inhibitors; 1.3% of 340,000 active; AID 485314, 2010
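Curves were derived by four-parameter Hill fits of normalized qHTS data. The kinetic fluorescent primer-extension read was taken at 0 and 10 min after 50 nM substrate, following a 15 min room-temperature preincubation of 10 nM enzyme with compounds.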
PI5P4Ka inh = qHTS for Inhibitors of phosphatidylinositol 5-phosphate 4-kinase (PI5P4K) | PI5P4Kalpha enzyme, ADP-Glo luminescence, 60 min; hits give low values | max response, % | 1.2% of 330,000 active; active means max response of -50% or lower; inconclusive means between -30% and -50%; inactive means -30% or higher; further: value at the top dose of about 77 µM
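Controls without substrate or without enzyme flank wells where PI5P4Kalpha converts substrate using 5 microM ATP (final). Incubation lasts 60 minutes at room temperature; ADP formed is read by ADP-Glo luminescence.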
Pol kappa inh-1 = qHTS for Inhibitors of Polymerase Kappa; 0.53% of 400,000 active; AID 588579, 2011; purified Pol kappa, fluorescent DNA synthesis assay, 10 min; Potency, µM (series often up to 107 µM), usual class: inhibitors; DNA polymerase kappa (Homo sapiens), Q9UBT6
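Kinetic fluorescence screen: compound preincubated 15 min RT with 10 nM enzyme; 50 nM substrate (final) initiates; reads at 0/10 min.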
TbPGK inh = qHTS for inhibitors of Phosphogylcerate Kinase: Hit Validation Screen; TbPGK coupled GAPDH assay, Kinase-Glo luminescence; shares compounds with Pol kappa inh-1; 79% of 500 active; AID 686980, 2013; Potency, µM (titrated, usually from 57.5 µM), most hits filed as inhibitors; further: nearly all actives have a fitted effect of over 65% in size
Target sequence (P07378 whole entry, looked up): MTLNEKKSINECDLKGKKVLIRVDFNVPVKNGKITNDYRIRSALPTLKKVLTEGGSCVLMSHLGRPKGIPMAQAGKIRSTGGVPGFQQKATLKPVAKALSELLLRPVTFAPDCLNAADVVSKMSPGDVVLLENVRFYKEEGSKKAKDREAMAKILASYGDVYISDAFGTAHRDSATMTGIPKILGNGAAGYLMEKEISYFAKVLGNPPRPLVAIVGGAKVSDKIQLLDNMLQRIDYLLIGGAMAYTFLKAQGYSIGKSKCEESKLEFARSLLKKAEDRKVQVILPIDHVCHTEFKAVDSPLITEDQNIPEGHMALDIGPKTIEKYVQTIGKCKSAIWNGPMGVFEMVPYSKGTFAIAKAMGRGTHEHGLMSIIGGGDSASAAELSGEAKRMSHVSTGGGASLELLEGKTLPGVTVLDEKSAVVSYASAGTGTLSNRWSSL
POLI cherry-pick = qHTS for Inhibitors of Polymerase Iota: Confirmatory Assay for Cherry-picked Compounds | shares compounds with Pol kappa inh-1 | Pol iota primer extension, TAMRA/BHQ fluorescence | Potency, µM, hits mostly inhibitors | 77% of 1,500 active | AID 720496, 2013
Pol kappa inh-2 = qHTS for Inhibitors of Polymerase Kappa: Confirmatory Assay for Cherry-picked Compounds; shares compounds with Pol eta inh-1; purified Pol-kappa, fluorescent strand-displacement substrate; Potency, µM, most hits filed as inhibitors; 76% of 920 active
Pol eta inh-2 = qHTS for Inhibitors of Polymerase Eta: Confirmatory Assay for Cherry-picked Compounds; Pol eta primer extension, TAMRA/BHQ fluorescence, 10 min; 64% of 2,600 active; AID 720502, 2013; shares compounds with Pol eta inh-1; Potency, µM, hits mostly inhibitors
Each line names hits and unclear results; the compound was inactive in the other large screens (follow-up assays come after a bar, where shown). Unless noted, the call rests on the fitted dose curve; in most records, active means well fitted curve in the direction sought with a large enough effect; inconclusive means small, poorly fitted or top-dose-only effect, or another doubt; inactive means no such curve, though single readings can be large; an effect the other way counts as inactive or inconclusive.

O=c1cc(O)c2sc3nc(-c4cccnc4)cc(C(F)(F)F)c3c2[nH]1	FEN1 inhibitor inconclusive, Pol eta inh-1 inconclusive, Pol iota inh 17.8µM, Pol beta inh 12.6µM, PI5P4Ka inh inconclusive, Pol kappa inh-1 inconclusive | POLI cherry-pick 67 | Pol eta inh-2 inconclusive
CCOC(=O)c1cnn(-c2ccc(C(=O)Nc3cc(OC)c(OC)c(OC)c3)cc2)c1N	none (no result: PI5P4Ka inh)
NC(=O)COC(=O)c1cc(=O)[nH]c2ccccc12	none
COC1=C(N)C(=O)c2nc(C)ccc2C1=O	FEN1 inhibitor inconclusive, Pol eta inh-1 8.91µM, Pol iota inh 17.8µM, Pol kappa inh-1 inconclusive (no result: Pol beta inh) | POLI cherry-pick 23.8 | Pol kappa inh-2 18.9 | Pol eta inh-2 30.1
O=C1NN(c2ccccc2)C(=O)/C1=C/c1ccc(-c2ccc(C(=O)O)cc2)o1	FEN1 inhibitor 50.1µM, Pol eta inh-1 7.08µM, Pol iota inh 3.55µM, Pol beta inh inconclusive, PI5P4Ka inh inconclusive, Pol kappa inh-1 17.8µM | POLI cherry-pick 23.8 | Pol eta inh-2 26.9
Cc1ccn2c(c1)nc(=O)c1cc(S(=O)(=O)N3CCC(C)CC3)c(Cl)cc12	none (no result: PI5P4Ka inh)
Cc1oc2cc3oc(=O)c(CCC(=O)NCCCC(=O)O)c(C)c3cc2c1C	Pol iota inh inconclusive
O=C(O)c1cccc(-n2cccc2/C=C2/SC(=O)N(CC(=O)N3CCCC3)C2=O)c1	Pol eta inh-1 5µM, Pol iota inh 7.9µM, Pol beta inh 10µM, Pol kappa inh-1 inconclusive | POLI cherry-pick 30 | Pol kappa inh-2 9.5 | Pol eta inh-2 24
O=C1CCCC2=C1C(c1ccc(O)c(O)c1)c1c(ccc3ncccc13)N2 (stereo unspecified)	FEN1 inhibitor inconclusive, Pol eta inh-1 25µM, Pol iota inh inconclusive, Pol beta inh 6.3µM, PI5P4Ka inh inconclusive, Pol kappa inh-1 inconclusive | POLI cherry-pick 67 | Pol eta inh-2 inconclusive
Nc1c(/C=C2/C=CC(=O)C(O)=C2)c(=O)nc2sc(CC(=O)N3CCCC3)nn12	FEN1 inhibitor inconclusive, Pol eta inh-1 3.98µM, Pol iota inh 3.16µM, Pol beta inh 7.94µM, PI5P4Ka inh -55.7, Pol kappa inh-1 inconclusive | POLI cherry-pick 23.8 | Pol eta inh-2 5.36
Cc1ccc(-c2ccc(/C=C3\SC(N4CCOCC4)=NC3=O)o2)cc1	FEN1 inhibitor inconclusive, Pol eta inh-1 inconclusive
O=C1c2cccc(OCC(=O)N3N=C(c4cccs4)CC3c3ccc(F)cc3)c2CCN1Cc1cccnc1 (stereo unspecified)	none
Cc1ccc(C(=O)CSc2n[nH]c(C)n2)cc1	none (no result: PI5P4Ka inh)
COc1ccc2c(=O)c3c(=O)n(Cc4ccco4)c(-c4ccco4)nc3oc2c1	FEN1 inhibitor inconclusive, Pol eta inh-1 35µM, Pol iota inh 20µM, Pol beta inh inconclusive, Pol kappa inh-1 71µM (no result: PI5P4Ka inh) | POLI cherry-pick 67 | Pol eta inh-2 43
COC(=O)[C@H](CC(C)C)NC(=O)NCCC1=CCCCC1	none
C/C(=N\NC(=O)c1ccc(Br)cc1)C1C(=O)c2ccccc2C1=O	none (no result: PI5P4Ka inh)
O=C(O)c1ccc(COc2ccccc2/C=C2/NC(=O)N(c3cccc(Cl)c3)C2=O)cc1	FEN1 inhibitor 56µM, Pol eta inh-1 10µM, Pol iota inh 28µM, Pol beta inh 25µM, PI5P4Ka inh -50, Pol kappa inh-1 40µM | POLI cherry-pick 34 | Pol kappa inh-2 19 | Pol eta inh-2 34
Cc1ccc2nc(-c3ccc(NC(=O)CSCC(=O)O)cc3)sc2c1	none
COC(=O)c1cc2sc(C)cc2n1Cc1ccccc1	none (no result: PI5P4Ka inh)
CC1OC(OCC2OC(Oc3c(-c4ccc(O)cc4)oc4cc(O)cc(O)c4c3=O)C(O)C(O)C2O)C(O)C(O)C1O (stereo unspecified)	FEN1 inhibitor inconclusive, Pol eta inh-1 10µM, Pol iota inh inconclusive, Pol beta inh inconclusive, PI5P4Ka inh -66.6, Pol kappa inh-1 28.2µM | TbPGK inh 5.17µM | POLI cherry-pick 42.3 | Pol eta inh-2 60.1
Cc1cc(C=O)c(C)n1-c1cc(C(=O)O)cc(C(=O)O)c1	FEN1 inhibitor inconclusive, Pol eta inh-1 4µM, Pol iota inh 25µM, Pol beta inh 7.9µM, Pol kappa inh-1 50µM | TbPGK inh inconclusive | POLI cherry-pick 17 | Pol eta inh-2 5.4
O=C(Nc1cccc(Cl)c1)c1ccc(F)c(S(=O)(=O)NCc2ccc3c(c2)OCO3)c1	none
CC1=NN(c2ccccc2)C(=O)C1	FEN1 inhibitor inconclusive, Pol iota inh inconclusive
COc1ccc2[nH]c3c(=O)n(Cc4ccc(C(=O)NCC5CCCO5)cc4)c(=S)[nH]c3c2c1 (stereo unspecified)	Pol eta inh-1 18µM, Pol iota inh inconclusive, Pol beta inh 89µM | POLI cherry-pick inconclusive | Pol eta inh-2 76
CN(C)c1ccc(CCc2ccnc3ccccc23)cc1	none (no result: Pol eta inh-1, Pol beta inh, PI5P4Ka inh)
O=C(O)c1ccc(Nc2nc(-c3cc4ccccc4oc3=O)cs2)cc1O	FEN1 inhibitor inconclusive, Pol eta inh-1 25.1µM, Pol iota inh 22.4µM, Pol beta inh 100µM, PI5P4Ka inh -79.3, Pol kappa inh-1 56.2µM | POLI cherry-pick inconclusive | Pol kappa inh-2 75.2 | Pol eta inh-2 67.5
CC1=C(C(=O)c2ccccc2)C(c2ccc(N3CCOCC3)cc2)NC(=O)N1 (stereo unspecified)	none
O=C1NC(=S)S/C1=C\C=C\c1ccc([N+](=O)[O-])o1	FEN1 inhibitor 32µM, Pol eta inh-1 2.2µM, Pol iota inh 2.2µM, Pol beta inh inconclusive, PI5P4Ka inh -96, Pol kappa inh-1 10µM | TbPGK inh 2.6µM | POLI cherry-pick 2.7 | Pol kappa inh-2 4.7 | Pol eta inh-2 4.8
O=C(O)/C=C/c1ccc([N+](=O)[O-])o1	Pol eta inh-1 20µM, Pol iota inh 25µM, Pol beta inh inconclusive, Pol kappa inh-1 inconclusive | TbPGK inh 4.6µM | POLI cherry-pick 30 | Pol eta inh-2 24

Bioassay records as filed in PubChem.
